Here are results for 39 molecules from the supplement of paper PMC7858590.

The test system of one assay is human monocyte-derived macrophages (polarized). Description: cell shape (eccentricity) Z-score vs DMSO control; higher = more elongated, M2-like morphology. The following applies: 5 µM; 24 h; macrophage state: M1-polarized (IFNg + TNFa), cytokines present during treatment. As to the method: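 Primary-screen hits were rescreened on polarized hMDMs with the differentiating cytokines (IL-4 + IL-13 or IFNg + TNFa) kept in the medium during treatment with compound at 5 uM for 24 h. The eccentricity Z-score vs DMSO wells is averaged over experiments.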
On to `C[C@H](CO)N1C[C@H](C)[C@H](CN(C)C(=O)Nc2cc(F)ccc2F)Oc2cc(C#CC3CCCC3)ccc2S1(=O)=O`, for which the “cell shape (Z-score)” value was -2.86. Same read-out and setting: next, `CC(C)C[C@H](NC(=O)CNC(=O)c1cc(Cl)ccc1Cl)B(O)O`: 0.365; `c1ccc(-c2nnc(N3CCOCC3)nc2-c2ccccc2)cc1`: -1.34.

Consider `CC[C@H](Nc1ncnc2[nH]cnc12)c1nc2cccc(F)c2c(=O)n1-c1ccccc1`, for which the “cell shape (Z-score)” value is -16.8. On the same count and under the same terms, the value for `Nc1nc(N)c2nc(-c3cccc(O)c3)c(-c3cccc(O)c3)nc2n1` was 2.64; that for `CC1=C(/C=C/C(C)=C/C=C/C(C)=C/CO)C(C)(C)CCC1` was 7.5. Same read-out and setting: next, `C=C(c1ccc(C(=O)O)cc1)c1cc2c(cc1C)C(C)(C)CCC2(C)C`: 8.49; `CC[C@]12CCCN3CCc4c(n(c5ccccc45)[C@@](O)(C(=O)OC)C1)[C@@H]32`: -5.43; `CCCCCCCCCCC(C)(C)C(=O)Nc1c(OC)cc(OC)cc1OC`: -3.18. Take `COc1cccc2c1C(=O)c1c(O)c3c(c(O)c1C2=O)C[C@@](O)(C(=O)CO)C[C@@H]3O[C@H]1C[C@H](N)[C@H](O)[C@H](C)O1`: the “cell shape (Z-score)” value is 22.

As for `O=C(CCc1ccc(O)cc1)c1c(O)cc(O)cc1O`, the “cell shape (Z-score)” value was -3.42.

Consider `COc1cc2nccc(Oc3ccc(NC(=O)Nc4cc(C)on4)c(Cl)c3)c2cc1OC`, for which the “cell shape (Z-score)” value was 7.92. For the molecule `NC(=O)C1CCCc2c1[nH]c1ccc(Cl)cc21` (stereo not given), the “cell shape (Z-score)” value was -2.04. The same measure, in the same setting: next, `CCCCCCCCCc1ccc(OCCOCCOCCOCCOCCOCCOCCOCCOCCO)cc1`: 5.89. Still for that read-out and setting: next, `CCn1c(=O)c2c(nc(/C=C/c3ccc(OC)c(OC)c3)n2C)n(CC)c1=O`: 3.19; `CC1(C)C[C@@H]1C(=O)N/C(=C\CCCCSC[C@H](N)C(=O)O)C(=O)O`: 5. Still for that read-out and setting: the value for `COc1cccc2c1C(=O)c1c(O)c3c(c(O)c1C2=O)C[C@@](O)(C(C)=O)C[C@@H]3O[C@H]1C[C@H](N)[C@H](O)[C@H](C)O1` was 8.83. For the molecule `Cc1ccc2c(=O)c3ccccc3n(CCCN)c2c1C`, the “cell shape (Z-score)” value is -0.216. The same measure, in the same setting: the value for `COc1cc(C(=O)N2CCC(N3CCN(C)CC3)CC2)ccc1Nc1ncc2c(n1)N(C)c1ccccc1C(=O)N2C` was -5.99; that for `[O-][NH2+]c1ccc(O)c2ncccc12` was -6.06; that for `CC(NCCC(c1ccccc1)c1ccccc1)c1ccccc1` (stereo not given) was -8.8. On the same count and under the same terms, the value for `CC1C(=O)C(=O)[C@@H]2O[C@@H]2C1=O` (stereo not given in full) was -0.0615; that for `CN(C)C(=O)n1nnnc1Cc1ccc(-c2ccccc2)cc1` was 10.3. Same read-out and setting: next, `N[C@@H](CC(=O)N1CCn2c(nnc2C(F)(F)F)C1)Cc1cc(F)c(F)cc1F`: 2.26. In the case of `Cn1cnc(-c2cc3nccc(Oc4ccc(NC(=S)NC(=O)Cc5ccccc5)cc4F)c3s2)c1`, the “cell shape (Z-score)” value amounted to 3.19. With `Cc1[nH]c2ccccc2c1CCNCc1ccc(/C=C/C(=O)NO)cc1`, the “cell shape (Z-score)” value was found to be 6.17.

Turning to `Cn1c2ccccc2c2c3c(c4c5ccccc5n(CCC#N)c4c21)CNC3=O`, the “cell shape (Z-score)” value came to 4.83.

Turning to `CN(C)CCC=C1c2ccccc2COc2ccccc21`, the “cell shape (Z-score)” value is -7.17.

In the case of `O=Nc1c(-c2c(O)[nH]c3cc(Br)ccc23)[nH]c2ccccc12`, the “cell shape (Z-score)” value is -13.2. Same read-out and setting: the value for `NC(=O)Nc1sc(-c2ccc(F)cc2)cc1C(N)=O` was 7.48; that for `C[C@H]1[C@H](NC(=O)/C(=N\OC(C)(C)C(=O)O)c2csc(N)n2)C(=O)N1S(=O)(=O)O` was 0.443.

Still in this assay, the particulars now being: 5 µM; 24 h; macrophage state: M2-polarized (IL-4 + IL-13), cytokines present during treatment.
`Oc1ccc(/C=C/c2cc(O)cc(O)c2)cc1`: the “cell shape (Z-score)” value was -0.6. For `CCCCC[C@H](O)/C=C/[C@H]1[C@H](O)CC(=O)[C@@H]1CCCCCCC(=O)O`, the “cell shape (Z-score)” value is -28.2.

With `CCCC[C@@H](O)c1cc(OC)cc(=O)o1`, the “cell shape (Z-score)” value is -3.33. Same read-out and setting: the value for `C[C@H]1CN([C@@H](C)CO)S(=O)(=O)c2ccc(C#Cc3ccncc3)cc2O[C@@H]1CN(C)C(=O)Nc1ccc2c(c1)OCO2` was 5.87. Same read-out and setting: the value for `NC(N)=Nc1nc(CSCC/C(N)=N/S(N)(=O)=O)cs1` was 0.285; that for `COCCCC/C(=N\OCCN)c1ccc(C(F)(F)F)cc1` was -6. Same read-out and setting: next, `CN1c2ccccc2C(=O)N2CCc3c([nH]c4ccccc34)[C@@H]21`: -7.76; `CN(C)CCC=C1c2ccccc2COc2ccccc21`: -5.83. Regarding `Cc1nc(Nc2n[nH]c3c2CN(C(=O)N[C@H](CN(C)C)c2ccccc2)C3(C)C)c2sccc2n1`, the “cell shape (Z-score)” value is -7.51.
